In ChEMBL document CHEMBL1961873, “Compounds: GSK PKIS; Assays: Nanosyn kinase panel” (2012) one finds inhibition data, which are given here for 1 molecule.

Test [1] has as its target Sphingosine kinase 1 (Homo sapiens) (UniProt Q9NYA1). Conditions: at 1 µM.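 Further: mean SPHK1 inhibition value reported from the GSK PKIS kinase panel screen.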
In test [2] the target is T1, Sphingosine kinase 2 (Homo sapiens) (UniProt Q9NRA0).
T1 sequence (whole entry): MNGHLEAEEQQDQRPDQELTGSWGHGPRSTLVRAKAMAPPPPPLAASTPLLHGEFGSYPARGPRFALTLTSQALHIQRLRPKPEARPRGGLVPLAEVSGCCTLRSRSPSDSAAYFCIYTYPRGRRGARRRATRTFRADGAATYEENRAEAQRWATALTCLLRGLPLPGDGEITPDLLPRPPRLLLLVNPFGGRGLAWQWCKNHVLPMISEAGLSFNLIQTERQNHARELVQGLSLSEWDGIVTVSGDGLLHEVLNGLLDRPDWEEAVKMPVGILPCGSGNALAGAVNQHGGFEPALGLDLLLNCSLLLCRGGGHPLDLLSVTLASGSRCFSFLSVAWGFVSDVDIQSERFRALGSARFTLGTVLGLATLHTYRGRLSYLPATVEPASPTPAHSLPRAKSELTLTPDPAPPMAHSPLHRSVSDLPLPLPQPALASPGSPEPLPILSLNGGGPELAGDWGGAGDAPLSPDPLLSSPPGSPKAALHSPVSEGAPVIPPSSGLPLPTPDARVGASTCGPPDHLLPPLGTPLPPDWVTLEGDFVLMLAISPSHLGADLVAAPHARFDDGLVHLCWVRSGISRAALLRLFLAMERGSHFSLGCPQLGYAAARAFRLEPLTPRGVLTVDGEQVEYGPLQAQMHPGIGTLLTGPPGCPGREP
Conditions: at 0.1 µM.

The target in test [3] is T1, Sphingosine kinase 2 (Homo sapiens). Conditions: at 1 µM.
The target of test [4] is Casein kinase II subunit alpha (Homo sapiens) (UniProt P68400). As to conditions: at 0.1 µM.
Test [5] shares this target. Conditions: at 1 µM.
The target of test [6] is T2, Inhibitor of nuclear factor kappa-B kinase subunit alpha (Homo sapiens) (UniProt O15111).
T2 sequence (whole entry): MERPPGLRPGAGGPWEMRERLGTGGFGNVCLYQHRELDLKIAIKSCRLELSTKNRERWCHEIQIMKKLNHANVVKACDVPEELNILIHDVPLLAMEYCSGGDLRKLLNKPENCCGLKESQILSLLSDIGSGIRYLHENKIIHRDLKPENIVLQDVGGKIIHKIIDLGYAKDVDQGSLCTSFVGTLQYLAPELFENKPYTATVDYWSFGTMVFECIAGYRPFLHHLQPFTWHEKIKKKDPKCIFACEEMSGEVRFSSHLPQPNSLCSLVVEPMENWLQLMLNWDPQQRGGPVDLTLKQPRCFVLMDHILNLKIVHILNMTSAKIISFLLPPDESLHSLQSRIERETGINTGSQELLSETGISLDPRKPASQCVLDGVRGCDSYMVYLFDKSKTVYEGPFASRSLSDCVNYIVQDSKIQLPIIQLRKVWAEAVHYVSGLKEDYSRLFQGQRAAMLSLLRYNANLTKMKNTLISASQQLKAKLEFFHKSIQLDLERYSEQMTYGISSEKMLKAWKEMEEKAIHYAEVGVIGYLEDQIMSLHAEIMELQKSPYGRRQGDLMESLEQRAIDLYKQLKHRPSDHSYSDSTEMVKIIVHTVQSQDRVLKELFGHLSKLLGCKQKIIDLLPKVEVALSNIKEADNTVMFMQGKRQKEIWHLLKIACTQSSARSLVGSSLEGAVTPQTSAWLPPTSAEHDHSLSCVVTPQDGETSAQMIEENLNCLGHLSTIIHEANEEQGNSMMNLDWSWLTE
Conditions: at 0.1 µM.

The target in test [7] is T2, Inhibitor of nuclear factor kappa-B kinase subunit alpha (Homo sapiens). Conditions: at 1 µM.
The target of test [8] is T3, Inhibitor of nuclear factor kappa-B kinase subunit beta (Homo sapiens) (UniProt O14920).
T3 sequence (whole entry): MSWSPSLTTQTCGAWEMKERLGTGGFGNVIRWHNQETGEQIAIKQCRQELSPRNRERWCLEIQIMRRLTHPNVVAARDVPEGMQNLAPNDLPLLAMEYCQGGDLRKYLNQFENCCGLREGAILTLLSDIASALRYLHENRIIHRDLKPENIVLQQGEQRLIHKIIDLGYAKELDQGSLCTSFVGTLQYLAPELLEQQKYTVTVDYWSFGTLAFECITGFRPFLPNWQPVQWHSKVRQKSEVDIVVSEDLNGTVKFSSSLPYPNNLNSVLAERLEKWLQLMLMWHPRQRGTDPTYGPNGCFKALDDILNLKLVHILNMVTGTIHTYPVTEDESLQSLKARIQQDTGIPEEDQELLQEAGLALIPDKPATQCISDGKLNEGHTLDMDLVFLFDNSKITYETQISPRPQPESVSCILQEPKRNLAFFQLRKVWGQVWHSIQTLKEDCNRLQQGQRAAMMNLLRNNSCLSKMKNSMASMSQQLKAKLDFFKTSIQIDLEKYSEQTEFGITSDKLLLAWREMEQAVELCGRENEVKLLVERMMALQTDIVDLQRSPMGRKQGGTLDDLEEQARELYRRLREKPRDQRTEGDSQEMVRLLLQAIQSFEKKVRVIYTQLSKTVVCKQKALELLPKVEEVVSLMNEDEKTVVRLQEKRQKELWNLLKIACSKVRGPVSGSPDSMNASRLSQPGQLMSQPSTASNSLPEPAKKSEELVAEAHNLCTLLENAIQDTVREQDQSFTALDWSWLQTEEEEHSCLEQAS
Conditions: at 0.1 µM.

The target in test [9] is T3, Inhibitor of nuclear factor kappa-B kinase subunit beta (Homo sapiens). As to conditions: at 1 µM.
The target in test [10] is T4, Inhibitor of nuclear factor kappa-B kinase subunit epsilon (Homo sapiens) (UniProt Q14164).
T4 sequence (whole entry): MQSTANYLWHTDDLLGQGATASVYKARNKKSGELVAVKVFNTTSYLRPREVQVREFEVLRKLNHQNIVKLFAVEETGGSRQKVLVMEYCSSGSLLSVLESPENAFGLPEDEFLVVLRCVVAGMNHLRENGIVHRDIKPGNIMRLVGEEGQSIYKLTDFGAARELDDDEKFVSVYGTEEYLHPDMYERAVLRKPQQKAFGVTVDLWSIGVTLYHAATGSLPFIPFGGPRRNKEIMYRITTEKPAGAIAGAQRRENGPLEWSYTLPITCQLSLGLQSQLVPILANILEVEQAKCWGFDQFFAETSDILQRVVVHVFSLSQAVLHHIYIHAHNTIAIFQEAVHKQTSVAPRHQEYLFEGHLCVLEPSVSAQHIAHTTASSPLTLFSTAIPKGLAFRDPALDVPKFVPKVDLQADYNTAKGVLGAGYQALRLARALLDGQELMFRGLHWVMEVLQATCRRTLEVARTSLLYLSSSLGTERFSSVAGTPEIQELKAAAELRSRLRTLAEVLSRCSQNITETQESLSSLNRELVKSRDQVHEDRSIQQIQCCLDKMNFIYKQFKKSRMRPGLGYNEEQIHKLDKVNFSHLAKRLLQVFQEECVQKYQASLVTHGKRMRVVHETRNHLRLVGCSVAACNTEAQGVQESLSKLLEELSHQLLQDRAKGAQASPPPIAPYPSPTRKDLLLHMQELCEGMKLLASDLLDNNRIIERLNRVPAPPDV
Conditions: at 0.1 µM.

Test [11] addresses T4, Inhibitor of nuclear factor kappa-B kinase subunit epsilon (Homo sapiens). Conditions: at 1 µM.
The target of test [12] is T5, Serine/threonine-protein kinase Nek1 (Homo sapiens) (UniProt Q96PY6).
T5 sequence (whole entry): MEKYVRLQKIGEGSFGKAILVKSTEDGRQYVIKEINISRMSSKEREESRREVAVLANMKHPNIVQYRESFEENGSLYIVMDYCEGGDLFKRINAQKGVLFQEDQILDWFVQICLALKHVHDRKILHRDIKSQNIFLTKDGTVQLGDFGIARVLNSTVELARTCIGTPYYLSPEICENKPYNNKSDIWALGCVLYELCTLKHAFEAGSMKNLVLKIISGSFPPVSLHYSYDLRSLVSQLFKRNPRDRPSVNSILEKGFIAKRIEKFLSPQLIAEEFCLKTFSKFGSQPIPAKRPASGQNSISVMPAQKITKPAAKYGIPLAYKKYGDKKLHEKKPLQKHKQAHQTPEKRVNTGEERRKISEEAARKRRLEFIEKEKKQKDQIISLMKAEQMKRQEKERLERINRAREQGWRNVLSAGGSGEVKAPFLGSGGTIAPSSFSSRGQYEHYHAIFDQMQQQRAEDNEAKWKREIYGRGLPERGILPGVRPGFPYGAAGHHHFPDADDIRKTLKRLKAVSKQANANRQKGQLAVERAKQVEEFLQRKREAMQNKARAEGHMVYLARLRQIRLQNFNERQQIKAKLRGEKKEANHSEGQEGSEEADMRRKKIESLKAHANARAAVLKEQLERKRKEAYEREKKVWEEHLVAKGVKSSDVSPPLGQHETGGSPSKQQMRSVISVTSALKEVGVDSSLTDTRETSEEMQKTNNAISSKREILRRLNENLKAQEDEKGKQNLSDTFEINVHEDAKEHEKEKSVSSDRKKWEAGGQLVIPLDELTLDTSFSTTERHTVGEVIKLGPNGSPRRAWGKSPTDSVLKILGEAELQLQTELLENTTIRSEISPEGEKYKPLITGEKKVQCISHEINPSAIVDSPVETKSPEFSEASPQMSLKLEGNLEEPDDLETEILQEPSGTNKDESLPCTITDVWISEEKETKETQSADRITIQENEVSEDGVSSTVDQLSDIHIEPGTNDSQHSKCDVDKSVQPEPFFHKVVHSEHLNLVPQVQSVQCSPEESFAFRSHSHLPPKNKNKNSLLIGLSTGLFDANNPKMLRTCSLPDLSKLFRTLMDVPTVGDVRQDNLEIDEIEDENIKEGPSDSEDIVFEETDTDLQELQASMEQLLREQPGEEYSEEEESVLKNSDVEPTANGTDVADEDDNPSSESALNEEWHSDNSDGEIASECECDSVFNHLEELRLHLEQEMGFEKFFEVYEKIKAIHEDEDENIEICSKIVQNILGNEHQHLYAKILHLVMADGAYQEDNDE
Conditions: at 0.1 µM.

Test [13] addresses T5, Serine/threonine-protein kinase Nek1 (Homo sapiens). As to conditions: at 1 µM.
The target of test [14] is T6, Serine/threonine-protein kinase Nek2 (Homo sapiens) (UniProt P51955).
T6 sequence (whole entry): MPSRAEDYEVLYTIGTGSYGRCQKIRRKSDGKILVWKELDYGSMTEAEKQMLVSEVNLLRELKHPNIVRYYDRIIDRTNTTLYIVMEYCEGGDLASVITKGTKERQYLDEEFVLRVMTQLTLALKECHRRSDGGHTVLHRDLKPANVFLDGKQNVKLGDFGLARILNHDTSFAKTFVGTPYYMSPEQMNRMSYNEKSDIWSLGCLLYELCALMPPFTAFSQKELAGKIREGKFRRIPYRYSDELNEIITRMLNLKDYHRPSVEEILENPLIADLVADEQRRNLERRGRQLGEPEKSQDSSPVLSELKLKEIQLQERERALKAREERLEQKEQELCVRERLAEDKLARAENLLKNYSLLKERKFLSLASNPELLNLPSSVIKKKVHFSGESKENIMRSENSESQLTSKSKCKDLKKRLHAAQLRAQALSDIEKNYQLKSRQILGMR
As to conditions: at 0.1 µM.

The target of test [15] is T6, Serine/threonine-protein kinase Nek2 (Homo sapiens). As to conditions: at 1 µM.
The target in test [16] is Serine/threonine-protein kinase Nek6 (Homo sapiens) (UniProt Q9HC98). Conditions: at 0.1 µM.
For test [17] the target is unchanged. As to conditions: at 1 µM.
The target of test [18] is Serine/threonine-protein kinase Nek7 (Homo sapiens) (UniProt Q8TDX7). Conditions: at 0.1 µM.
For test [19] the target is unchanged. Conditions: at 1 µM.
Test [20] addresses T7, Serine/threonine-protein kinase Nek9 (Homo sapiens) (UniProt Q8TD19).
T7 sequence (whole entry): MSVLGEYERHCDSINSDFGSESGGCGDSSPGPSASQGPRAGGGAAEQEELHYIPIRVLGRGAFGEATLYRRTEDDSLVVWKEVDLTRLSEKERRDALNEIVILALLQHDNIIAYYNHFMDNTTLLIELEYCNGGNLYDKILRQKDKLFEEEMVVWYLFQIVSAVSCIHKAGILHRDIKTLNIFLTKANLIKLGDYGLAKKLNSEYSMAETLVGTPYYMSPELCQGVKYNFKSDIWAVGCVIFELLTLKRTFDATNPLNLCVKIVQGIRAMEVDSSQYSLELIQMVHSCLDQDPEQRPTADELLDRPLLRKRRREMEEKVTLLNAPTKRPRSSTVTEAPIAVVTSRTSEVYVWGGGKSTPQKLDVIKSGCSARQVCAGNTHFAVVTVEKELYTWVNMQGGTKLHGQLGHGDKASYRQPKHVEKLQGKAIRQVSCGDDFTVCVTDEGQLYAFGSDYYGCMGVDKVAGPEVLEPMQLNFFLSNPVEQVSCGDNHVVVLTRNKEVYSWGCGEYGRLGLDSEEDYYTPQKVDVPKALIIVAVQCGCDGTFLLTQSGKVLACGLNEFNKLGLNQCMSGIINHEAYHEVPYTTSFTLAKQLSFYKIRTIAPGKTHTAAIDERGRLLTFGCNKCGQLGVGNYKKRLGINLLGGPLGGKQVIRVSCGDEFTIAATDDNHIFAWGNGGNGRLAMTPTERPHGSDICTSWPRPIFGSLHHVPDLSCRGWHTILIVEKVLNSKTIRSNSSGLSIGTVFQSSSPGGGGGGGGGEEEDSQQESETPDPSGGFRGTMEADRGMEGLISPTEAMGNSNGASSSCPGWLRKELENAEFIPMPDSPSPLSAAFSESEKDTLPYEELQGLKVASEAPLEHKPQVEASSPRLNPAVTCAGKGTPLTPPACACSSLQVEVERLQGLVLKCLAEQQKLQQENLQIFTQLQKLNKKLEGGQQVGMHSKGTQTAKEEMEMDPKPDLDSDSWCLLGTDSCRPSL
As to conditions: at 0.1 µM.

Sequence of Casein kinase II subunit alpha (Homo sapiens) (P68400 whole entry, looked up): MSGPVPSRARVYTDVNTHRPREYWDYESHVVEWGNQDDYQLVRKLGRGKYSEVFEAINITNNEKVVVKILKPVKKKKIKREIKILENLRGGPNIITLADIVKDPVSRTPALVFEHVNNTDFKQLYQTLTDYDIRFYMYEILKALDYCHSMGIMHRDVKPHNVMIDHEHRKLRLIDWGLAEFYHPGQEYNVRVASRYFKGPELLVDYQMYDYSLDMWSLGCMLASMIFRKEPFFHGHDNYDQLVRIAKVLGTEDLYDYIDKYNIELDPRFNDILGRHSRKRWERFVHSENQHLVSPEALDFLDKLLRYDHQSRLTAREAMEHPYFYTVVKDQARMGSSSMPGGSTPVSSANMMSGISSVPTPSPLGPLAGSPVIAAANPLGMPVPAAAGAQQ
Sequence of Serine/threonine-protein kinase Nek7 (Homo sapiens) (Q8TDX7 whole entry, looked up): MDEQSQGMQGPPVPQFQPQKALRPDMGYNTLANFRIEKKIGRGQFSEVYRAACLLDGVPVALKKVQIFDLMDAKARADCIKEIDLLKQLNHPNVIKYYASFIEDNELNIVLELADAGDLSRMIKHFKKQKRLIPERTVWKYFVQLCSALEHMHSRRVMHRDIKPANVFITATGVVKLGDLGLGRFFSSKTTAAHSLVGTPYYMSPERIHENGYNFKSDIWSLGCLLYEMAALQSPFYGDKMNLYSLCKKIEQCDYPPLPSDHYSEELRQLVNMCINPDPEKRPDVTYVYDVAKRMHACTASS
Sequence of Serine/threonine-protein kinase Nek6 (Homo sapiens) (Q9HC98 whole entry): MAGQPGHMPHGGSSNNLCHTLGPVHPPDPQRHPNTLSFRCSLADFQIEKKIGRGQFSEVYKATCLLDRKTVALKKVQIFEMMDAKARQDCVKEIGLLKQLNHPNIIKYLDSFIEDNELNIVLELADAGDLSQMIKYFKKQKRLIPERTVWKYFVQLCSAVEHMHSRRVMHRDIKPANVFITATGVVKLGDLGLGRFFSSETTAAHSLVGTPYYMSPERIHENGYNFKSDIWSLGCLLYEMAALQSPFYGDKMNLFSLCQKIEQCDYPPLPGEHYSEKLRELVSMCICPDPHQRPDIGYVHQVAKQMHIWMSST
Sequence of Sphingosine kinase 1 (Homo sapiens) (Q9NYA1 whole entry): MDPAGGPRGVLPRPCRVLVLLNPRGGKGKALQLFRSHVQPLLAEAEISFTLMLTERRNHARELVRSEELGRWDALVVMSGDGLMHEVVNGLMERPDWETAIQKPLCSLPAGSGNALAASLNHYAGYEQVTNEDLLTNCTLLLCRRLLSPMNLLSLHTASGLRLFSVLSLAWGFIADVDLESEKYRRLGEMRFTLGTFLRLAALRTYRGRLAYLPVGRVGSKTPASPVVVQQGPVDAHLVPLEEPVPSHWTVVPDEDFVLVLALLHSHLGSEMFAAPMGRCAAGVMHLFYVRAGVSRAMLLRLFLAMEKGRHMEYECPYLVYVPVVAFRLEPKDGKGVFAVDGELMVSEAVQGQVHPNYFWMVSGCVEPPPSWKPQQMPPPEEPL

As a reminder, the inhibition is the change of the read-out against control, counted positive when it falls. Regarding `Clc1ccc(-c2nn3ncccc3c2-c2ccnc(Nc3ccccc3)n2)cc1`, the inhibition was -1.12% in test [1]; -0.19% in test [2]; 0.98% in test [3]; 1.72% in [4]; 1.08% in test [5]; -0.83% in test [6]. In addition, the inhibition in test [7] was 0.14%; in [8], -3.05%; in [9], -3.62%; in test [10], 1.23%; in test [11], -3.51%; in test [12], 1.79%. Besides, the inhibition came to 1.38% in test [13]; 2.53% in test [14]; 1.79% in test [15]; 2.55% in [16]; 2.29% in test [17]; 2.07% in test [18]. Besides, the inhibition in test [19] worked out at 1.34%; in test [20], 5.9%.
